Screening data from PubChem BioAssay.
Only a selection was taken, and hits are over-represented in it overall.
HIV RNase H inh-1 – inhibitors of HIV-1 reverse transcriptase RNase H; inhibition, % at 10 µM; RT-RNase H RNA/DNA duplex cleavage, fluorescence; P04585; actives 1.9% (n = 65,000); AID 565; in the data active means inhibition above about 50%
RmlC RmlD mix – RmlC/RmlD inhibition, mixture screen | RmlC/RmlD coupled enzyme inhibition, 384-well mixture HTS | inhibition, % at 5.5 µM | actives 0.39% (n = 110,000) | AID 1532; in the data active means inhibition above about 30%, passing the limit was not always enough; inconclusive means no clear call, values can overlap the other calls
HIV RNase H inh-2 – confirmation of HIV-1 reverse transcriptase RNase H inhibitors. inhibition, % at 10 µM. actives 39% (n = 1,000). Recombinant RT RNase H, fluorescent RNA/DNA duplex cleavage. shares compounds with HIV RNase H inh-1. AID 651; in the data active means inhibition above about 48%; inconclusive means no clear call, values can overlap the other calls
An asterisk follows results filed as active; ? = inconclusive; . = no result shown.

SMILES	HIV RNase H inh-1	RmlC RmlD mix	HIV RNase H inh-2
O=C(O)c1c[nH]c(=S)n1-c1ccc(F)cc1	.	11	.
O=C(CNC(=O)c1cc2ccccc2o1)NCc1cccs1	-11	6	.
COc1ccccc1-c1cc(C(=O)N2CCN(c3ccc(F)cc3)CC2)no1	72*	4	25
COc1ccc(OCc2nnc(SCC(=O)O)n2N)cc1	-6	5	.
CCC(C)NC(=O)CS(=O)Cc1nc(-c2cccc(C)c2)oc1C (stereo unspecified)	-2	-11	.
COc1ccc(-c2nnc3sc(C4CCCCC4)nn23)cc1OC	-1	-6	.
Cc1nn(-c2ccccc2)c2[nH]c(=O)c(CNc3ccc4c(c3)OCCO4)cc12	80*	4	11
CCCCN(CC)C(=O)c1cc2cc3ccc(OC)cc3nc2o1	.	-4	.
O=C(NC1(C(F)(F)F)NC(=O)N(C2CCCC2)C1=O)C1CC1 (stereo unspecified)	-12	6	.
c1cc(CNCCCN2CCOCC2)ccn1	.	5	.
COc1ccc(/C=N/Nc2ccc([N+](=O)[O-])cc2)cc1Cn1cc([N+](=O)[O-])cn1	.	10	.
CC(=O)/C(CN1CCCCC1)=N\O	-10	1	.
CC(=O)O[C@H]1C2OC(=O)C(C)=C2[C@@H]2OC(=O)[C@]3(CCC4OC41C)OC23 (stereo partly specified)	.	-208	.
Nc1c(C(=O)Nc2ccc(Br)cc2)sc2nc(-c3ccco3)ccc12	.	-37	.
Cc1ccc(C)c(NC(=O)Cn2nc(C(F)(F)F)cc2C2CC2)c1	.	-11	.
CCOc1cc(C2c3c(oc4cc(C)c(Cl)cc4c3=O)C(=O)N2Cc2ccco2)ccc1O (stereo unspecified)	61*	6	58*
COc1ccc(/C=C2/C(=O)N(CC3CCCO3)C(=S)N2C)c(OC)c1 (stereo unspecified)	.	-1	.
CCC(C)n1ncn(-c2ccc(N3CCN(c4ccc(OCC5COC(Cn6cncn6)(c6ccc(Cl)cc6Cl)O5)cc4)CC3)cc2)c1=O (stereo unspecified)	73*	57	37
C/C=C/Cn1c(SCc2ccccc2)nc2c1c(=O)[nH]c(=O)n2C	50*	8	2
COc1cc2c(cc1OC)CN(CC(=O)Nc1ccc3c(c1)OCO3)CC2	.	10	.
CC(=O)N1CCc2cc(S(=O)(=O)NCCC(=O)N3CCN(Cc4ccccc4)CC3)ccc21	-14	-17	.
O=C(Nc1nnc(CC(=O)N2CCOCC2)s1)c1cccs1	-2	-16	.
O=C(NCCN1CCN(c2ccccc2)CC1)C1CCN(S(=O)(=O)c2cccs2)CC1	-13	-15	.
COc1ccc2c(c1)S/C(=C\C(=O)c1ccncc1)N2C	67*	-9	19
CCOC(=O)C1=C(C)NC2=C(C(=O)CCC2)C1c1cccs1 (stereo unspecified)	-16	-7	.
SMILES	HIV RNase H inh-1	RmlC RmlD mix	HIV RNase H inh-2
Cc1cc(NC(=O)CSc2nc3ccccc3s2)no1	.	-12	.
CCOC(=O)N1CCC(N2C(=O)c3ccc(C(=O)NC4CCCCCC4)cc3C2=O)CC1	64*	.	47
COC(=O)N(c1ccccc1)P1(=S)OCCO1	90*	66	54*
Cc1ccc(C)c(Cn2c(=O)n(CCCC(=O)NCc3ccco3)c(=O)c3ccccc32)c1	-2	.	.
CC(C)c1cc(NCCN2CCOCC2)n2c(nc3ccccc32)c1C#N	-4	.	.
COC(=O)Nc1nnc(-c2ccncc2)s1	67*	11	?
CN1CSC2=C(C#N)C(c3cccc(OCc4ccccc4)c3)CC(=O)N2C1 (stereo unspecified)	73*	-9	60*
CCC(C)C(NS(=O)(=O)c1ccc(C)cc1)C(=O)Oc1ccc2c3c(c(=O)oc2c1)CCC3 (stereo unspecified)	.	17	.
CCCn1cc(NC(=O)c2cc(-c3ccccc3)on2)cn1	.	8	.
CCn1c(SCC(=O)Nc2oc(-c3ccccc3)c(-c3ccccc3)c2C#N)nnc1-c1ccncc1	.	6	.
c1ccc(N2CCN(c3nc4cc5c(cc4s3)OCO5)CC2)cc1	76*	13	76*
O=S(=O)(c1ccccc1)N1CCN(c2cc(-c3ccccc3)nc3ncnn23)CC1	-2	15	.
O=C(Nc1ccccc1-c1ccccc1)c1ccco1	-42	-8	.
COc1ccccc1OC(C)c1nnc(SCC(=O)Nc2c(C)n(C)n(-c3ccccc3)c2=O)n1-c1ccccc1 (stereo unspecified)	.	-5	.
COC(=O)C(CC(=O)c1ccc(Br)cc1)n1ccnc1 (stereo unspecified)	79*	.	36
Cc1cccc(N2CSC3=C(C#N)C(c4ccc(C)o4)CC(=O)N3C2)c1 (stereo unspecified)	94*	-24	55*
COC(=O)C1CCN(CC(=O)Nc2sc3c(c2C#N)CCC3)CC1	.	-8	.
CC1(C)Cc2c(c(N3CCOCC3)nc3sc(-c4ccc(C(=O)O)o4)c(N)c23)CO1	8	-1	.
CCCCCC#CCC#CCC#CCC#CCCCC(=O)O	97*	?	66*
Cc1onc(C(=O)N2CCC(C(N)=O)CC2)c1-c1ccccc1Cl	-12	.	.
N#CC1=C2SCN(c3ccccc3)CN2C(=O)CC1c1cccs1 (stereo unspecified)	-5	1	.
O=C(Nc1ccccc1C(=O)O)c1ccc(Br)o1	.	5	.
CC1(C)Cn2c(nnc2-c2cccc(O)c2)S1	6	-11	.
Cc1nc(-c2cccc(S(=O)(=O)N3CCOCC3)c2)cs1	78*	10	58*
O=C(c1ccco1)N1CCN(C(=O)c2cc(-c3ccccn3)nc3ccc(Cl)cc23)CC1	69*	-9	1
SMILES	HIV RNase H inh-1	RmlC RmlD mix	HIV RNase H inh-2
CCOC(=O)c1cnc(SCC(=O)Nc2sc(C)c(C)c2C#N)nc1N	63*	3	16
COc1cccc(C(=O)Nc2ccccc2N2CCOCC2)c1	-10	16	.
O=C(NCC(c1cccs1)N1CCOCC1)c1ccco1 (stereo unspecified)	.	-5	.
COc1ccc(-c2cc(C(=O)Nc3cnn(Cc4ccccc4C)c3)no2)cc1OC	87*	17	17
O=C(COc1ccc(Br)cc1)Nc1ccc(-c2nnc(-c3ccco3)o2)cc1	67*	-7	72*
COc1nc(-c2ccccc2)ccc1-c1noc(-c2ccccc2)n1	0	-5	.
CCCCc1ccc(NC(=O)CN2NS(=O)(=O)c3ccccc3C2=O)cc1	.	4	.
COc1ccc(CNC(=O)C2CSC(c3ccc(OC)cc3)N2C(C)=O)cc1 (stereo unspecified)	.	-5	.
COCCn1c(SCCN2CCOCC2)nc2c1c(=O)[nH]c(=O)n2C	88*	7	60*
COc1ccc(N2CSC3=C(C#N)C(c4cc(OC)c(OC)cc4OC)CC(=O)N3C2)c(OC)c1 (stereo unspecified)	86*	7	73*
Cc1ccc(S(=O)(=O)NC(=O)Nn2c(C)nnc2C)cc1	-5	-8	.
COC(=O)[C@@H]1C[C@@]2(O)[C@@H](O)[C@@H](O)[C@@H](O)C[C@H]2N1Cc1cc(OC)cc(OC)c1	.	-12	.
O=C(Nc1cccnc1)c1c(O)c2c(n(Cc3ccccc3)c1=O)CCCC2	68*	-12	?
Cc1c(Cc2ccccc2)sc(NC(=O)Cc2ccccc2)c1C(N)=O	.	2	.
COc1ccc(CCNC(=O)c2cc3c(=O)n4cccc(C)c4nc3n(Cc3ccncc3)c2=N)cc1	-2	.	.
CCOC(=O)Cn1c(=O)c2c(nc3n2CCN3Cc2ccccc2)n(C)c1=O	1	-8	.
CCSC1=C(C#N)C(c2ccc(OC)c(OC)c2)CC(=O)N1 (stereo unspecified)	-7	7	.
c1ccc(-n2nnc3c(N4CCOCC4)ncnc32)cc1	67*	8	15
Cc1ccc(S(=O)(=O)Nc2cc(C)c(O)c(S(=O)(=O)c3ccc(C)cc3)c2)cc1	.	9	.
